From PubChem BioAssay
GPR151 ag – activates the human receptor GPR151; Q8TDV0; PathHunter beta-arrestin GPR151 cells, luminescence; activation, % at 11.2 µM; 650,000 tested, 1% active; AID 1508602; in the data active = activation above about 4.9%;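 note: 0% = median of compound wells and 100% = cells with positive control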
FBW7 act – activators of human E3 ligase FBW7; Q969H0; AlphaScreen FBW7–phospho-cyclin E peptide binding, activator screen; normalized activity (activation), % at 26.1 µM; 650,000 tested, 0.13% active; AID 1259310; in the data active = normalized activity above about 1.9%;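 note: purified mutant Fbw7 with reduced substrate affinity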
TEAD-YAP inh – TEAD-YAP interaction inhibition. 640,000 tested, 1.4% active. AID 1259422. HEK-TIYL cells, TEAD-Gal4/YAP UAS-luciferase luminescence. inhibition, % at 9.12 µM; in the data active = inhibition above about 32%;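 note: 0% = median of test compound wells and 100% = reference inhibitor wells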
MITF primary – blocks human microphthalmia-associated transcription factor. AlphaScreen MITF homodimerization, bead proximity signal. inhibition, % at 2.6 µM. 650,000 tested, 0.91% active. AID 1259374; in the data active = inhibition above about 50%;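 note: 0% = vehicle wells with protein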
Target sequence (O75030 whole entry, looked up): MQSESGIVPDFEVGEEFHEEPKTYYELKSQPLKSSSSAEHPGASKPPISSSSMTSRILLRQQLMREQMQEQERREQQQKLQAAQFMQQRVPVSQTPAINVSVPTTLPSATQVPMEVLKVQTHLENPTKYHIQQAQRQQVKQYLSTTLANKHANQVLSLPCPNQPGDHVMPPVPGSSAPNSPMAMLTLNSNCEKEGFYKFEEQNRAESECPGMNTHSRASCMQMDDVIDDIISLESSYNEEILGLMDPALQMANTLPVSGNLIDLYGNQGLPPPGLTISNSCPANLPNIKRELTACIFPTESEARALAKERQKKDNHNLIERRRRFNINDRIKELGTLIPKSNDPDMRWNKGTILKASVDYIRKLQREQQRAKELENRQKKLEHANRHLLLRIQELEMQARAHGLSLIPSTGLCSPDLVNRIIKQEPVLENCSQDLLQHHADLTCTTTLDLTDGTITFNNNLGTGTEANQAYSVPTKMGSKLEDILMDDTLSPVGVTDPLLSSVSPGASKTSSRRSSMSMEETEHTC
Active calls of the source: *. In the library only some 3.4% were active in any assay of this set; here they are far more common.

SMILES	GPR151 ag	FBW7 act	TEAD-YAP inh	MITF primary
O=C(NC1CC1)c1ccc(-c2nc(NCCCN3CCCC3=O)c3ncn(-c4ccsc4)c3n2)cc1	1	0	42*	17
CC1CCc2sc(NC(=O)c3cc(Cl)ccc3[N+](=O)[O-])c(C#N)c2C1 (centres undefined)	-1	0	51*	9
Cc1cccc2ccc(/C=C/c3ccc(N(C)C)cc3)[n+](C)c12	1	-1	93*	27
c1cnn(Cc2ccc(Nc3nccc(-c4cncc(N5CCOCC5)c4)n3)cc2)c1	1	0	65*	7
COc1ccc(-n2nc(C(=O)NCC(=O)Nc3cc(OC)c(OC)c(OC)c3)c3ccccc3c2=O)cc1Cl	2	0	50*	-1
COC(=O)c1c(N)sc(C(=O)Nc2ccc(C)cc2C)c1C	-3	0	76*	-18
CCNc1nc(Nc2cc(OC)c(OC)c(OC)c2)c2ncn(-c3ccccc3)c2n1	0	0	47*	10
COc1cc2nc(Nc3ccc(-n4ccnc4)cc3)nc(N)c2cc1OC	-1	0	-3	-1
O=C(Nc1ccc(Cl)cc1)c1nn2c(c1Cl)NC(c1ccccc1)CC2C(F)(F)F (centres undefined)	0	0	-17	-9
CCC(=O)N(/C=C1\Sc2ccccc2C1=O)c1ccccc1	-3	1	-1	18
COc1ccc(CN2C(=O)CCC2(C)C(=O)NC2CCC(C)CC2)cc1 (centres undefined)	1	0	8	3
O=C(CSc1nncs1)Nc1ccc(OCc2ccccc2)cc1	4	12*	-22	-15
CS(=O)(=O)NC1CCC(Nc2cc(Nc3ccccc3C(N)=O)c(C(F)(F)F)cn2)CC1 (centres undefined)	-2	1	98*	11
OCCN1CCN(C2Cc3ccccc3C2)CC1	-1	0	5	-1
CN(C)CCNC(=O)c1cc2c(s1)-c1ccccc1SC2	-3	0	-33	1
CCOC(=O)C1=CN(CC2CCCO2)C=C(C(=O)OCC)C1c1ccc2c(c1)OCO2 (centres undefined)	2	0	6	-25
Cc1cccc(NC(=O)c2cnc(N3CCN(c4ccccn4)CC3)c3ccccc23)n1	0	0	40*	5
Cc1ccc(NC(=O)CC(C)C)cc1F	2	0	2	10
CCC(NS(=O)(=O)c1ccc(C)cc1)C(=O)NCc1ccco1 (centres undefined)	0	0	5	-4
Cc1sc(NC(=O)CC(c2ccccc2)c2ccccc2)c(C(N)=O)c1C	3	0	40*	1
COc1ccc(CCNc2cc(N3CCN(CCO)CC3)ccc2[N+](=O)[O-])cc1OC	2	0	64*	10
CCOC(=O)C1=C(C)N=C2SCCC(=O)N2C1c1ccccc1F (centres undefined)	0	0	4	-16
Cc1ccc([N+](=O)[O-])cc1NC(=O)CN(c1ccc(Cl)cc1Cl)S(C)(=O)=O	1	0	2	2
CC(=O)c1cccc(NC(=O)c2oc3c(c2C)-c2[nH]ncc2CC3)c1	0	0	-21	13
O=C(NCc1ccc(Cl)cc1)c1cc(-c2ccccc2)nc2ccccc12	0	0	4	-4
SMILES	GPR151 ag	FBW7 act	TEAD-YAP inh	MITF primary
O=C(CC1C(=O)N(c2ccc(Cl)cc2)C(=S)N1CCc1ccc(Cl)cc1)Nc1ccc(F)cc1 (centres undefined)	-1	2.0*	-11	21
CCc1cccc(C)c1NC(=S)N(CCN1CCCCCC1)Cc1ccco1	-2	3.2*	7	7
CCN1/C(=C/c2ccc3cc(C)ccc3[n+]2C)C=Cc2cc(C)ccc21	-1	-1	83*	47
CCOc1ccccc1CN1CCC(N2CCN(c3ccccc3)CC2)CC1	-1	0	4	48
O=C(CCC1CCN(C(=O)Cc2c[nH]c3ccccc23)CC1)NCc1ccc(F)cc1	0	0	3	-2
CC1Cc2cc(-c3csc(NC(=O)Cc4cccs4)n3)ccc2N1S(C)(=O)=O (centres undefined)	-1	0	57*	-2
Cc1cc(N2CCOCC2)nc(NCc2ccccc2)n1	1	0	7	13
CCOc1ccc(OCC(O)CNC2CCN(Cc3ccccc3)CC2)cc1 (centres undefined)	1	0	5	-1
CC[n+]1ccc(/C=C/c2ccc(N(C)C)cc2)cc1	1	0	82*	1
COc1cccc2c1N[C@@H](c1ccc(C(=O)O)cc1)[C@H]1CC=C[C@@H]21	0	-1	-4	63*
COc1ccc(OS(=O)(=O)c2cc(C)ccc2OC)cc1	-1	0	48*	-6
OCC(c1ccccc1)C1CCCCC1 (centres undefined)	4	0	-1	3
CCOc1ccc(N=Cc2c(C)[nH]n(-c3ccccc3)c2=O)cc1	2	0	0	1
CCCCCOC(=O)CSC1Nc2sc3c(c2C(=O)N1Cc1ccccc1)CCC(C(C)(C)C)C3 (centres undefined)	0	0	-4	-2
Cc1cccc(-n2c(O)c(C=Nc3ccccc3I)c(=O)[nH]c2=O)c1	-1	1	15	5
CCOC(=O)C1=C(C)Nc2ncnn2C1c1cc(Br)c(OC)c(OC)c1 (centres undefined)	-2	0	50*	-4
COc1ccc(C2CC(=O)C3=C(C2)NC(C)=C(C(=O)OC(C)C)C3c2ccccc2OC(C)C)cc1 (centres undefined)	0	2.4*	-7	8
COc1cccc(/C=N\Nc2ccccn2)c1O	-2	-1	-44	61*
Cc1ccc(CNC(=O)CSc2nc(NCCc3ccccc3)c3ccccc3n2)cc1	1	0	3	-2
O=C1N[C@@H](Cc2c[nH]c3ccccc23)C(=O)N2CCN(C(=O)c3ccc4ccccc4c3)C[C@H]12	2	0	5	4
CC1CCC(=NNC(=O)c2ccc(Cl)cc2)CC1 (centres undefined)	0	0	-29	2
CC(C)CCCC(C)Nc1ncnc2sccc12 (centres undefined)	2	0	48*	14
CCOC(=O)c1sc(NC(=O)Cc2ccc(OCC)c(OCC)c2)c(C(=O)OCC)c1C	1	0	-4	7
COc1cccc(C2NC(=S)NC(c3ccccc3)=C2C(C)=O)c1 (centres undefined)	1	0	50*	1
CC(C)c1ccc(C#N)c(SCC(=O)Nc2ccccc2C(=O)O)n1	0	3.9*	0	-10
SMILES	GPR151 ag	FBW7 act	TEAD-YAP inh	MITF primary
O=C(N/N=C\c1ccc([N+](=O)[O-])o1)c1ccccc1-n1cccc1	3	0	49*	12
NC(CCCc1ccccc1)c1ccc2c(c1)OCCO2 (centres undefined)	1	1	55*	22
Cc1cccc(-c2nc3ccccc3c(=O)n2CC(=O)Nc2ccc(F)c(Cl)c2)c1	2	0	-4	15
CCCCNc1nc2ccccc2c2nc(-c3cccnc3)nn12	1	0	4	6
NC(=O)c1ccccc1Nc1ccnc(Nc2ccc(N3CCNCC3)cc2)c1	0	-1	4	8
COc1ccc(CN2CCOCCOCCOCCOCC2)cc1	1	0	12	3
O=C(Nc1ccc(N2CCCCC2)cc1)c1ccc(Cl)c([N+](=O)[O-])c1	-1	0	43*	6
